A short description of assay [1]: Cell Viability - BJ (AID 421; calls by dose curve;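 note: potency is the fitted concentration of half-maximal effect; cells exposed to compound for 40 hours at 37 °C before readout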). Particulars: BJ fibroblast viability, qHTS. In outline: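 Cytotoxicity as drop in intracellular ATP (CellTiter-Glo, 20 min RT) after 40 hr compound exposure of BJ fibroblasts at 37 °C. Titrations scaled between DMSO and 100 uM tamoxifen, Hill-fitted for AC50.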
For orientation: Quantitative high-throughput screening tests each substance at several concentrations.

A short description of assay [2]: Cell Viability - Hek293 (AID 427;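 active = compounds whose dose-response curve shows a full or clear partial loss of cell viability, called from curve shape rather than a numeric limit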;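 note: potency is the fitted concentration of half-maximal effect; cells exposed to compound for 40 hours at 37 °C before reading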). The note with it: qHTS. The gist of the method:
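Luminescent ATP content (CellTiter-Glo, 20 min at room temperature) was measured after a 40 hr, 37 °C compound exposure of HEK293 cells. AC50 values came from Hill-equation fits of qHTS concentration-response data normalized to DMSO and 100 uM tamoxifen.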

Assay [3] can be described thus: Cell Viability - MRC5 (AID 434; calls by dose curve;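 note: potency is the fitted concentration of half-maximal effect; cells exposed to compound for 40 hours at 37 °C; potency reflects cytotoxicity seen as loss of intracellular ATP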). Particulars: MRC5 lung fibroblast viability, qHTS. The gist of the method: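 ATP luminescence read-out (CellTiter-Glo, 20 min RT) after 40 hr, 37 °C compound exposure of 1500 MRC5 cells/well. Data normalized to DMSO (basal) and 100 uM tamoxifen (100% inhibition); AC50 from standard Hill equation.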
Assay [4] is described as follows: Cell Viability - NIH 3T3 (AID 541).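 Note: cells exposed to compound for 40 hours; plate controls were DMSO alone for no effect and tamoxifen positive control for full effect; nearly all actives have a fitted effect of over 25% in size.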 Particulars: NIH 3T3 cell viability, qHTS; activity change, negative = cytotoxicity: at 92.2 µM (top of the series). In outline: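 qHTS format; 40 hr compound exposure, 37 °C; CellTiter-Glo luminescence (cellular ATP) read-out after 20 min at RT. Decrease in ATP = cytotoxicity; AC50 from standard Hill fit.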
Assay [5] can be described thus: Cell Viability - H-4-II-E (AID 543).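 Note: cells exposed to compound for 40 hours; % is set by controls: 0 for no effect and ±100 for the full control effect; nearly all actives have a fitted effect of over 35% in size.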 Particulars: H-4-II-E rat hepatoma viability; series mostly up to 92.2 µM. In outline: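 qHTS, rat hepatoma H-4-II-E, 1500 cells/well; 40 hr compound exposure, 37 °C; CellTiter-Glo ATP luminescence after 20 min RT; AC50 by standard Hill fit.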
Assay [6] can be described thus: Cellular Toxicity (caspase-3) Mesangial (AID 660).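 Note: combined caspase 3 and 7 activity read by Caspase-Glo luminescence; cells exposed to compound for 16 h before the caspase read.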 Particulars: mesangial cells, normalized: DMSO 0%, 100 µM tamoxifen 100%; series mostly up to 91.7 µM. In outline: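 Luminescent Caspase-Glo 3/7 readout (aminoluciferin substrate cleavage, 20 min RT) after 16 h compound exposure at 37 °C of normal human mesangial cells. Signal increase normalized between DMSO basal and 100 uM tamoxifen; Hill-equation AC50.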

Assay [7] is described as follows: Cell Viability - LYMP2-011 (AID 969).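 Note: cells exposed to compound for 24 hours; 0% = DMSO only and full inhibition = 92 µM tetraoctylammonium bromide; nearly all actives have a fitted effect of over 60% in size.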 Particulars: LYMP2-011 lymphoblastoid cells viability; series mostly up to 92.2 µM. The gist of the method: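 Luminescent ATP read-out (CellTiter-Glo, 30 min RT) after 24 hr compound exposure at 37 C in human lymphoblastoid cells, 2500 cells/well. Decreasing ATP indicates cytotoxicity; AC50 from standard Hill fit.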
The nature of assay [8]: Cell Viability - LYMP2-025 (AID 976).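 Note: plate controls were DMSO only for no effect and tetraoctylammonium bromide control for full effect.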 Particulars: LYMP2-025 lymphoblastoid cell viability; series mostly up to 92.2 µM. In outline:
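CellTiter-Glo luminescence (cellular ATP) after 24 h compound exposure at 37 C; LYMP2-025 human lymphoblastoid cells, 2500/well, complete medium. Tetraoctylammonium bromide positive control. AC50 by Hill equation fit of qHTS concentration-response.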

Assay [9] deals with Bile acid receptor (Homo sapiens) (UniProt Q96RI1). Briefly: qHTS assay for small molecule agonists of farnesoid X receptor signaling (AID 588527; calls by dose curve;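 note: 0% = vehicle basal and 100% = reference agonist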). The note with it: HEK293T FXR-UAS-bla, beta-lactamase ratio, 16 h; stronger effect = higher value. The gist of the method:
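Agonist-mode beta-lactamase reporter in GeneBLAzer FXR-UAS-bla HEK293T cells, titration up to 92 uM, 16 h exposure at 37 C, CCF4 fluorescence. Response scaled to DMSO (0%) and 100 uM chenodeoxycholic acid (100%), then Hill-fitted for EC50 and efficacy.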

Assay [10] concerns the target Glucocorticoid receptor (Homo sapiens) (UniProt P04150). The assay is described as follows: qHTS assay for small molecule agonists of glucocorticoid receptor signaling (AID 588532; active = well fitted curve in the direction sought with a large enough effect in the signal ratio, with a control signal flat; the % refers to the signal ratio;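 note: 100% = dexamethasone at 0.1 µM and 0% = DMSO only wells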). The note with it: HeLa MMTV-bla, beta-lactamase ratio, agonist, 18 h; stronger effect = higher value; percent of dexamethasone control, DMSO zero. In outline:
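HeLa GRE-bla reporter cells; 18 h compound exposure at 37 C; 2 h CCF4 loading at room temperature; fluorescence at 460 and 530 nm; EC50 by Hill equation.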

Assay [11] deals with Peroxisome proliferator-activated receptor delta (Homo sapiens) (UniProt Q03181). Briefly: qHTS assay for small molecule agonists of peroxisome proliferator-activated receptor delta signaling (AID 588534; calls by dose curve;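 note: 0% = DMSO basal wells and 100% = positive control agonist at 10 µM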). Particulars: HEK293T PPARdelta-UAS-bla, beta-lactamase ratio, 18 h; series mostly up to 76.7 µM. The gist of the method:
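Titration series tested in agonist mode on beta-lactamase reporter cells; 18 hrs at 37 C after a 5 hr pre-incubation. Readout: CCF4 fluorescence, 2 hrs RT. Hill equation gives EC50 and maximal response.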

Assay [12] has as its target Peroxisome proliferator-activated receptor gamma (Homo sapiens) (UniProt P37231). The assay is described as follows: qHTS assay for small molecule agonists of peroxisome proliferator-activated receptor gamma signaling (AID 588536; active = well fitted curve in the direction sought with a large enough effect in the signal ratio, with a control signal flat, not every such curve was filed as active; the % refers to the signal ratio;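 note: 0% = DMSO basal wells and 100% = rosiglitazone at 2 µM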). Particulars: HEK293 PPARg-UAS-bla, beta-lactamase ratio, 16 h, percent of rosiglitazone response, DMSO as zero; series mostly up to 76.7 µM. In outline: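 This is an agonist-mode beta-lactamase reporter assay in HEK293 PPAR-gamma-UAS-bla cells with 1% charcoal/dextran FBS. Compound titrations ran 16 h at 37 C before CCF4 detection. EC50 and efficacy are Hill fits scaled to 2 uM rosiglitazone (100%) and DMSO basal.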

For assay [13] the target is unchanged. Briefly: qHTS assay for small molecule antagonists of peroxisome proliferator-activated receptor gamma signaling (AID 588537; active = well fitted inhibition curve with a large enough effect in the signal ratio, with a control signal flat, not every such curve was filed as active; the % refers to the signal ratio;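 note: reporter cells co-stimulated with 50 nM rosiglitazone agonist during compound treatment; % of control where 0% means no effect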). The note with it: HEK293 PPARg-UAS-bla, beta-lactamase ratio, antagonist mode; series mostly up to 76.8 µM. In outline: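 Read-out: CCF4 fluorescence (ex 405, em 460/530 nm) after 2 h at RT. Cells were HEK293 carrying a UAS-bla reporter and treated 16 h at 37 C with compound plus rosiglitazone (50 nM final). Normalized to rosiglitazone and DMSO.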

Assay [14] is described as follows: qHTS assay for small molecule agonists of the antioxidant response element (ARE) signaling pathway (AID 651741; active = well fitted activation curve with a large enough effect in the signal ratio; the % refers to the signal ratio; note: % of control where 0% means no effect). Particulars: HepG2 ARE-bla reporter, beta-lactamase FRET ratio, 16 h; series mostly up to 96 µM. The gist of the method: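 HepG2 ARE-bla reporter cells, 2,000/well; 5 h settle at 37 C/5% CO2; compound pin transfer (23 nL, DMSO); 16 h at 37 C; LiveBLAzer B/G FRET substrate, 2 h RT; fluorescence intensity read.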

Assay [15] can be described thus: qHTS assay for small molecule activators of the nuclear factor-kappa B (NF-kB) signaling pathway (AID 651749; active = well fitted activation curve with a large enough effect in the signal ratio; the % refers to the signal ratio; note: % of control where 0% means no effect). The note with it: NF-kB-bla ME-180 cells, beta-lactamase FRET ratio, 16 h; stronger effect = higher value. The gist of the method:
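NF-kB-bla ME-180 cells, 2,000/well; 23 nL compound or DMSO pinned; 16 hr, 37C/5% CO2; beta-lactamase FRET read-out.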

In assay [16] the target is Estrogen receptor (Homo sapiens) (UniProt P03372). The assay is described as follows: qHTS assay for small molecule antagonists of estrogen receptor alpha signaling (AID 588513; active = well fitted curve in the direction sought with a large enough effect in the signal ratio, with a control signal flat, not every such curve was filed as active; the % refers to the signal ratio; note: % is set by controls: 0 for no effect and ±100 for the full control effect). Particulars: ER-alpha-UAS-bla HEK293, beta-lactamase ratio, antagonist mode; series mostly up to 76.9 µM. In outline: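 Fluorescence from CCF4 substrate after 2 h at room temperature gave reporter activity; cells had been exposed to compound and 0.5nM 17-beta-estradiol for 18 h at 37 C. Hill-equation fitting yielded IC50 and maximal response.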
Chain of Estrogen receptor (Homo sapiens) (P03372 whole entry, looked up): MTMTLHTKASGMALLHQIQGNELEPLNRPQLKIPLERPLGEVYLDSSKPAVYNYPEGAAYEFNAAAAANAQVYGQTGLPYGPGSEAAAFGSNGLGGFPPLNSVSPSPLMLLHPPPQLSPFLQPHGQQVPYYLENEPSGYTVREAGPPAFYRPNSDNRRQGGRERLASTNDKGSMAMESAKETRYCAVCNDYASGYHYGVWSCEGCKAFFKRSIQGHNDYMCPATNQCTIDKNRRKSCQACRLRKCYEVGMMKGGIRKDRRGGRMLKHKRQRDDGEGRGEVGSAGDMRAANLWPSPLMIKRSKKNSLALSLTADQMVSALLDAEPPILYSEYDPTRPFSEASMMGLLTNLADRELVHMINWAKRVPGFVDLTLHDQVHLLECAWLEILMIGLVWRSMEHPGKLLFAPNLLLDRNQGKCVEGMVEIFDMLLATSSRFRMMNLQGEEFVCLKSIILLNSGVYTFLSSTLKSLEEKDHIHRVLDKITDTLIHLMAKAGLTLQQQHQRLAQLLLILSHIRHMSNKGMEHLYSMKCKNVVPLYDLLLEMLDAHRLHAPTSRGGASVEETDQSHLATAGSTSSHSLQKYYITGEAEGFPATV

The target is the same in assay [17]. The assay is described as follows: qHTS assay for small molecule agonists of estrogen receptor alpha signaling (AID 588514; calls by dose curve;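 note: 0% = vehicle only and 100% = reference agonist; nearly all actives have a fitted effect of over 70% in size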). Particulars: ER-alpha-UAS-bla HEK293, beta-lactamase ratio, 18 h; series mostly up to 76.8 µM. In outline: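 Read-out: CCF4 fluorescence from a beta-lactamase reporter in ER-alpha-UAS-bla HEK 293 cells after 18 hrs of compound exposure at 37 C. Normalized to 20 nM 17-beta-estradiol (100%) and DMSO (0%).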

Assay [18] is described as follows: qHTS assay for small molecule antagonists of peroxisome proliferator-activated receptor delta signaling (AID 588535; active = well fitted inhibition curve with a large enough effect in the signal ratio, with a control signal flat, not every such curve was filed as active; the % refers to the signal ratio;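 for max response: cells co-treated with a PPAR-delta agonist as stimulator during compound exposure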). Particulars: HEK293T PPARd-UAS-bla, beta-lactamase FRET ratio, 18 h; 460 nm channel. In outline:
(§1)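 Beta-lactamase reporter read-out (405 nm excitation, 460/530 nm emission) after CCF4 loading for 2 hrs at RT. HEK293T PPAR-delta-UAS-bla cells, 2% charcoal/dextran FBS, compounds for 18 hrs at 37 C. Hill fit gave IC50 and efficacy.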

The target in assay [19] is Peroxisome proliferator-activated receptor delta (Homo sapiens) (UniProt Q03181). The description is as above. Particulars: HEK293T PPARd-UAS-bla, beta-lactamase FRET ratio, 18 h; series mostly up to 76.7 µM. The gist of the method: as §1
Chain of Peroxisome proliferator-activated receptor delta (Homo sapiens) (Q03181 whole entry, looked up): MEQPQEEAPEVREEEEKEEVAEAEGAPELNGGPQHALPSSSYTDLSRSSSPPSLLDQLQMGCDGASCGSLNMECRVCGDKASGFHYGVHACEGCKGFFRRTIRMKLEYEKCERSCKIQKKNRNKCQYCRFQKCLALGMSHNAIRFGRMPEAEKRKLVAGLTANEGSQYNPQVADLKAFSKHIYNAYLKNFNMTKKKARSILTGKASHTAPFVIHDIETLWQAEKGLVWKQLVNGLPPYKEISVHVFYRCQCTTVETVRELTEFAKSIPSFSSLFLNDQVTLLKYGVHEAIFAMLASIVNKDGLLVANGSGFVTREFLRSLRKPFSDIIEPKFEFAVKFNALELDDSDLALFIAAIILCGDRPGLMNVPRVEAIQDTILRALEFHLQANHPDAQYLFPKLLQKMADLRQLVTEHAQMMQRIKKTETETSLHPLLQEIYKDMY
For assay [20], the target named is Glucocorticoid receptor (Homo sapiens) (UniProt P04150). The assay is described as follows: qHTS assay for small molecule antagonists of glucocorticoid receptor signaling (AID 588533; active = well fitted inhibition curve with a large enough effect in the signal ratio, with a control signal flat, not every such curve was filed as active; the % refers to the signal ratio;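 note: cells stimulated with 2 nM dexamethasone as agonist; % is set by controls: 0 for no effect and ±100 for the full control effect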). Particulars: HeLa MMTV-bla, GRE beta-lactamase ratio, antagonist mode, 18 h; series mostly up to 76.8 µM. The gist of the method: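 Antagonist-mode qHTS: compound titrations added to GRE-bla HeLa cells, then dexamethasone 2 nM final; 18 h, 37 C. CCF4 FRET fluorescence normalized to dexamethasone and DMSO; IC50 from Hill fit.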
Chain of Glucocorticoid receptor (Homo sapiens) (P04150 whole entry, looked up): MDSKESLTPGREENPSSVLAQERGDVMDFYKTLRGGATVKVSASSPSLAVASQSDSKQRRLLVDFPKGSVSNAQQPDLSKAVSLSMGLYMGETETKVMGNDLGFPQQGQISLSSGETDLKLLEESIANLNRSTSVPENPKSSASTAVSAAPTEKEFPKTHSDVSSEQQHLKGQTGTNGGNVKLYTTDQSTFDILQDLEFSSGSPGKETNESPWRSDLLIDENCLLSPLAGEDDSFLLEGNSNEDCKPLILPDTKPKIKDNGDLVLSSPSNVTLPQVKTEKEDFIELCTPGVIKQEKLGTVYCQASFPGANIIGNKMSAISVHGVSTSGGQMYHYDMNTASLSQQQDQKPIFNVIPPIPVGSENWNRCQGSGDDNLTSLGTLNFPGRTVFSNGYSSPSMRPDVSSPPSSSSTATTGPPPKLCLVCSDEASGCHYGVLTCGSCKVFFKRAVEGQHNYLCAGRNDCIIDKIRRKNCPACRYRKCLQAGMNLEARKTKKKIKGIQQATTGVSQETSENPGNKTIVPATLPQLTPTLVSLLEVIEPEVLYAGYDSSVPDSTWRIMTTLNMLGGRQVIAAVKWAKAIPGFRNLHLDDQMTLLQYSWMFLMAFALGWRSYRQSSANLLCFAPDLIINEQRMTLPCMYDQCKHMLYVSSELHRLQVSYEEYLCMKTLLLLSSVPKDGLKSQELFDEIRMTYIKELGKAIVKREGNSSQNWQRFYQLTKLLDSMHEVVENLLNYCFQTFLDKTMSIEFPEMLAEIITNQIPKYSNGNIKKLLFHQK

Several values for one entry are separate records, joined by “and”; a condition that tells them apart may be missing. Equal entries are not always repeated. Results filed as inconclusive are left out. Activity calls are given as the source filed them. Unless noted, calls come from the whole dose curve; as a rule, active = well fitted curve in the direction sought with a large enough effect; inconclusive = small, poorly fitted or top-dose-only effect, or another doubt; inactive = no such curve, though single readings can be large; an effect the other way counts as inactive or inconclusive.

Chain of Peroxisome proliferator-activated receptor gamma (Homo sapiens) (P37231 whole entry, looked up): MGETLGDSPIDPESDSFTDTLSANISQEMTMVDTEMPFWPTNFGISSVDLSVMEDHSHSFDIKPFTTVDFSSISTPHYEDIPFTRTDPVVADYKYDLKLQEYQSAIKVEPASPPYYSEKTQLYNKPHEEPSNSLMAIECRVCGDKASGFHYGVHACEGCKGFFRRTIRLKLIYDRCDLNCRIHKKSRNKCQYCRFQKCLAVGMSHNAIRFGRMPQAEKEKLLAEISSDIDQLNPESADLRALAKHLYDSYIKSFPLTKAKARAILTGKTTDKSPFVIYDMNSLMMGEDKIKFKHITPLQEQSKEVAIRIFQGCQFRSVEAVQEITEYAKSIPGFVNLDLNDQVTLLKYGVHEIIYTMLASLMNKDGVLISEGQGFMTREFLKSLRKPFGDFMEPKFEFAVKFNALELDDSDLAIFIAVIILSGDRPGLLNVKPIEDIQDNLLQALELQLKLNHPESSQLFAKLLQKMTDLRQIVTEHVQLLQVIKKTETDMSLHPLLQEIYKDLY
Chain of Bile acid receptor (Homo sapiens) (Q96RI1 whole entry, looked up): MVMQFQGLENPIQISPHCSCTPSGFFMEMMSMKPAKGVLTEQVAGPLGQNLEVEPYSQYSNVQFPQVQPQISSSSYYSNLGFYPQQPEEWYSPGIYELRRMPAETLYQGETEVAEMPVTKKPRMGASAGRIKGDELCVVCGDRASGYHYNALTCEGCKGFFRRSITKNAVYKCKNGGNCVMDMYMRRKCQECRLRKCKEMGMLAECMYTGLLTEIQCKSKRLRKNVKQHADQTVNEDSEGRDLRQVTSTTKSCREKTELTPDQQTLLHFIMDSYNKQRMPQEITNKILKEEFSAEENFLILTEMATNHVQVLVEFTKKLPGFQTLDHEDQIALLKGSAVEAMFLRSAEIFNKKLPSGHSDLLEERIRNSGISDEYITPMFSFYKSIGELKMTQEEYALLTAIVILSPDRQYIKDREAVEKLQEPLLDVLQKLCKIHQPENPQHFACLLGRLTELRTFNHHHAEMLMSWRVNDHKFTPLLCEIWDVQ

Turning to `CC(C)(Cl)[N+](=O)[O-]`, the Potency in assay [1], in assay [2] and in assay [3] was > 92 µM (inactive) throughout. Further, the Potency result in [4], in assay [5], in assay [7], in assay [8], in [13] and in [14] was “inactive” in each case. Moreover, the compound was classed as inactive in assay [6], in [11] and in assay [12]. Further, the activation in assay [9] is 0.224% (inactive); in [10] it was -3.18% (inactive); in assay [15], -0.598% (inactive).

As for `O=C(Cc1ccccc1)OCc1ccccc1`, the Potency in assay [1] and in assay [2] was > 92 µM (inactive) throughout. In addition, the Potency entry in assay [4], in [5], in assay [7], in assay [8], in assay [16] and in assay [17] was “inactive” in each case. Besides, the call in assay [6], in assay [11], in assay [19] and in assay [12] was inactive. For the same compound, the activation was -3.22% (inactive) in assay [9] and 0.186% (inactive) in assay [10]. For the same compound, in assay [18], the max response was 18.5%.

For `C1CC2OC2CC1C1CO1` (stereo not given), the Potency in assay [1] and in [2] was > 92 µM (inactive) each time. Also, the Potency entry in assay [4], in assay [5], in [7], in assay [8], in [17] and in assay [13] was “inactive” in each case. The Potency result in assay [14] was “inactive”. Also, the activation was -0.198% (inactive) in assay [9]; -0.692% (inactive) and -2.3% (inactive) in assay [15]. Moreover, the result in assay [11], in [19] and in assay [12] was inactive. Besides, in [18], the max response worked out at 13.2%.

Regarding `CC(C)(OOC(C)(C)c1ccccc1)c1ccccc1`, the Potency in assay [2] and in [3] was > 92 µM (inactive) throughout. In addition, the Potency entry in assay [4], in assay [5], in [7], in assay [8] and in assay [14] was “inactive” throughout. The compound was called inactive in assay [6], in assay [20], in assay [11], in assay [19] and in [12]. For the same compound, the activation was 3.57% (inactive) and 3.43% (inactive) in [9]; -3.95% (inactive) and 1.36% (inactive) in assay [10]; 0.182% (inactive) and -0.836% (inactive) in assay [15]. In addition, the max response in assay [18] is 42.8% and 13.3%.

Consider `C=CCc1cc(OC)c2c(c1)OCO2`, for which the Potency in assay [1] and in assay [3] was > 92 µM (inactive) throughout. For the same compound, the Potency entry in assay [4], in assay [5], in assay [7] and in [8] was “inactive” each time. Besides, the outcome in [6], in [20], in [11] and in [12] was inactive. Also, the values for the activation in assay [10] and in [15] were -4.93% (inactive) and -0.352% (inactive), respectively.

`ClCC(Cl)Cl`: the Potency in assay [2] and in [3] was > 92 µM (inactive) in each case. Besides, the Potency entry in assay [4], in assay [5], in assay [7], in assay [8] and in assay [14] was “inactive” each time. Besides, the result in [6], in assay [11] and in [19] was inactive. For the same compound, the max response in [18] was -51.8%.

In the case of `ClCCOCOCCCl`, the Potency in assay [1] and in assay [3] was > 92 µM (inactive) throughout. Also, the Potency entry in assay [5], in assay [7], in [8] and in [13] was “inactive” in each case. In addition, the call in assay [6] and in assay [20] was inactive. For the same compound, the figures for the activation in assay [9], in assay [10] and in assay [15] were 0.794% (inactive), -0.285% (inactive) and -0.753% (inactive), respectively.

With `CCNCC`, the Potency in [1], in assay [2] and in assay [3] was > 92 µM (inactive) each time. Besides, the Potency entry in [4], in [5], in assay [7], in assay [13] and in [14] was “inactive” in each case. Also, the compound was classed as inactive in [6], in [20], in assay [11], in assay [19] and in assay [12]. Besides, in assay [10], the activation was 0.672% (inactive). For the same compound, the max response in [18] worked out at 21.4%.

The values above are taken from PubChem BioAssay (NCATS).
